Bioassay records deposited in PubChem by National Center for Advancing Translational Sciences (NCATS).
Shown are actives, neighbours in structure and some others; about 3% of the full set was active somewhere.
Caspase-7 inhib: caspase-7 (human) inhibition, allosteric or competitive. Potency, µM (series often up to 57.5 µM), for the others: at the highest dose activity change, negative = inhibition, usual class: inhibitors. P55210. recombinant caspase-7, Ac-DEVD-AFC fluorescence rate. AID 889. 75,000 compounds, 0.02% hits; active means well fitted inhibition curve with a large enough effect in the main read-out, with a control signal flat, not every such curve was filed as active; inconclusive means small, poorly fitted or top-dose-only effect, or a change in a side signal; further: % of control where 0% means no effect
Caspase-1 inhib: allosteric or competitive inhibitors of human caspase-1; Caspase-1 enzyme, Ac-WEHD-AFC fluorogenic rate; Potency, µM (doses to about 57.5 µM), without a hit: top-dose activity change, negative = inhibition, most hits filed as inhibitors; P29466; AID 900; 75,000 compounds, 0.03% hits;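 further: plate controls were vehicle for no effect and no substrate for full effect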
ALOX15B inhib: blocks human 15-lipoxygenase 2 activity; O15296; purified 15hLO-2, xylenol orange hydroperoxide absorbance; Potency, µM (top dose mostly 57.1 µM), inactives show at the highest dose activity change, negative = inhibition, usual class: inhibitors; AID 881; 110,000 compounds, 0.56% hits; further: on the % scale 0 is the no-effect control and ±100 the full control effect; nearly all actives have a fitted effect of over 60% in size
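Purified human 15hLO-2 (50 nM) preincubated 15 min with compound, then 45 uM arachidonic acid for 90 min at RT in 25 mM Hepes pH 7.5, 0.01% Triton X-100. Hydroperoxide detected by Fe-xylenol orange; 573/405 nm absorbance ratio.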
15-hLO inh: 15-hLO (ALOX15) enzyme inhibition | purified 15hLO-1, xylenol orange hydroperoxide absorbance | P16050 | Potency, µM (doses to about 57.1 µM), for the others: at the top dose activity change, negative = inhibition, actives largely listed as inhibitors | 74,000 compounds, 1.4% hits; further: on the % scale 0 is the no-effect control and ±100 the full control effect; nearly all actives have a fitted effect of over 55% in size
Target sequence (P16050 whole entry, looked up): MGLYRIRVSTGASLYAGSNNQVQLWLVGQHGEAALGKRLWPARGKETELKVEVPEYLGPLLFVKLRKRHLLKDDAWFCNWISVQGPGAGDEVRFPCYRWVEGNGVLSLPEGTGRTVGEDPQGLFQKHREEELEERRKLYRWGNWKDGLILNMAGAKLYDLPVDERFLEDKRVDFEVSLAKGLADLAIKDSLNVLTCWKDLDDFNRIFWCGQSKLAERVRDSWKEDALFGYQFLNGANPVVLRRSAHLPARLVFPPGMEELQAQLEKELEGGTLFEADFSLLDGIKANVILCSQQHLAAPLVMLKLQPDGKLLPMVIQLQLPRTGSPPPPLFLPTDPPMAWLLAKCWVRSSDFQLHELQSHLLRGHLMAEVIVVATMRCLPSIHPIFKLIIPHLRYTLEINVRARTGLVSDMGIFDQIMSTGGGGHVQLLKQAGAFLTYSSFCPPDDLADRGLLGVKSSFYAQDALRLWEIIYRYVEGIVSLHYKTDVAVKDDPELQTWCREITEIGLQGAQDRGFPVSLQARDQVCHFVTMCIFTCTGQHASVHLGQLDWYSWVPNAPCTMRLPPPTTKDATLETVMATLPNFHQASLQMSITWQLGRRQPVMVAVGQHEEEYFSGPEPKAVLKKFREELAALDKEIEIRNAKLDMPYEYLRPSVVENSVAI
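Inhibition is scored from a chromogenic endpoint. After 15 min enzyme-compound contact, arachidonic acid (50 uM final) reacts 6 min with 40 nM 15hLO-1 at room temperature, then Fe-XO reagent is added for 30 min and absorbance ratio recorded.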
HEK293 cAMP cs: raises cAMP in parental HEK293 cells, TSHR agonist counter-screen | parental HEK293 CNG cAMP sensor, membrane potential fluorescence | Potency, µM (top dose mostly 57.1 µM), without a hit: at the top dose activation, hits mostly activators | 73,000 compounds, 2.5% hits; further: % of control where 0% means no effect; nearly all actives have a fitted effect of over 55% in size
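Parental HEK 293 cells stably expressing a cAMP-gated CNG channel were loaded with membrane potential dye containing 100 uM RO 20-1724 for 60 min. Compound added for 30 min; depolarization read as fluorescence intensity at 590 nm.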
TSHR ag: activates the human thyroid stimulating hormone receptor; HEK293-CNG-TSHR cells (CNG channel as cAMP sensor), membrane potential dye, cAMP; Potency, µM (doses to about 57.1 µM), without a hit: at the top dose activation, most hits filed as activators; 73,000 compounds, 0.48% hits; active means well fitted activation curve with a large enough effect in the main read-out, with a control signal flat, not every such curve was filed as active; inconclusive means small, poorly fitted or top-dose-only effect, or a change in a side signal; inactive means no such curve, though single readings can be large or run the other way; % of control where 0% means no effect;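 further: the control signal comes from parental cells without the receptor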
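HEK 293 cells stably expressing TSHR and a modified CNG channel, with CNG-only parental cells as counterscreen, were preloaded 60 min at room temperature with membrane potential dye containing 100 uM RO 20-1724. Compound exposure was 30 min, and depolarization was read as fluorescence at 590 nm.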
* = called active by the depositor; ? = inconclusive; . = no result shown; [ ] = another dose, or the depositor's remark. Unless noted, the call rests on the fitted dose curve; in most records, active means well fitted curve in the direction sought with a large enough effect; inconclusive means small, poorly fitted or top-dose-only effect, or another doubt; inactive means no such curve, though single readings can be large; an effect the other way counts as inactive or inconclusive. Potency means the concentration at half of the fitted maximal effect.

SMILES	Caspase-7 inhib	Caspase-1 inhib	ALOX15B inhib	15-hLO inh	HEK293 cAMP cs	TSHR ag
CCc1ccc(O)c(N=Cc2ccccc2O)c1	-2%	-3%	16µM*	?	-5%	-4%
CCc1cc(=O)oc2cc3oc(C)c(C)c3cc12	-3%	-1%	-8%	-9%	25µM*	?
C=CCn1c(SCC(=O)c2ccccc2)nnc1-c1cc2ccccc2o1	0%	-8%	-22%	-15%	32µM*	?
Oc1ccc(-c2nc(-c3ccc(O)c(O)c3)cs2)cc1	-14%	-3%	4µM*	1.6µM*	-35%	?
N#Cc1nc(-c2ccco2)oc1N1CCCC1	-1%	-12%	-7%	4%	11%	7%
COc1ccc(C(=O)NCCCn2ccnc2)cc1	2%	-4%	8%	7%	1.3µM*	?
Cc1cc2c(ccc3[nH]onc32)n1	?	?	-11%	20µM*	-4%	-13%
Cc1nc2scc(-c3cccs3)c2c(=O)n1-n1cccc1	-1%	0%	-4%	?	32µM*	?
COc1ccccc1N1CCN(c2nc(C)nc3c2oc2ccccc23)CC1	-3%	-6%	24%	-5%	25µM*	?
C=C1CC[C@@H](O)C/C1=C/C=C1\CCC[C@]2(C)[C@@H]1CC[C@H]2[C@@H](C)/C=C\[C@@H](C)C(C)C	.	.	.	.	3%	13%
COC(=O)[C@@]1(Cc2ccccc2)[C@H]2c3cc(C(=O)N(C)C)n(Cc4ccc(O)c(OC)c4)c3C[C@H]2CN1C(=O)c1ccccc1	-6%	-2%	-28%	.	25µM*	?
CC(C)=CCC/C(C)=C/CC/C(C)=C/CSc1ccccc1C(=O)O	-10%	-7%	?	-19%	13%	.
Cc1nn(-c2ccccc2)c2sc(C(=O)N3CCc4ccccc4C3)cc12	-4%	-1%	-1%	-15%	20µM*	?
Cc1cccc2cc(C#N)c(N3CCN(C)CC3)nc12	-9%	-11%	12%	11%	16µM*	?
Cc1nc2cnc(N(C)C)nc2n(-c2ccccc2)c1=O	?	.	-10%	0%	16%	6%
COC(=O)[C@@]1(Cc2ccc(F)cc2)[C@H]2c3cc(C(=O)N(C)C)n(Cc4cc(F)c(F)c(F)c4)c3C[C@H]2CN1C(=O)c1ccccc1	1%	0%	-4%	.	27%	-8%
COc1ccc(C(c2nnnn2C(C)(C)C)N2CCN(c3nc4ccccc4s3)CC2)cc1 (stereo not drawn)	-1%	-2%	-2%	-4%	30%	10µM*
Cc1occc1-c1nnc(SCC(=O)Nc2nccs2)n1CCc1ccccc1	0%	4%	-4%	3%	?	?
O=C(O)CCC(=O)N(Cc1cccnc1)Cc1cccc(F)c1	1%	-1%	6%	1%	10%	0%
COc1ccccc1Cn1c(-c2ccccc2OC)nc2ccccc21	.	.	20%	.	.	.
CS(=O)(=O)Nc1cccc(-c2nc(NCc3ccccc3)c3ccccc3n2)c1	-7%	-5%	0%	-23%	25µM*	?
CC(=NCC(=O)O)c1ccccc1	-2%[11.5 µM]	4%[11.5 µM]	-13%[11.4 µM]	-18%[11.4 µM]	2%[11.4 µM]	-2%[11.4 µM]
CN(c1ccccc1)C(c1ccc(F)cc1)c1nnnn1C1CCCC1 (stereo not drawn)	-2%	-5%	-4%	2%	13µM*	?
COC(=O)c1ccccc1NC(=O)CSc1nnc(-c2ccoc2C)n1C	-1%	-1%	2%	1%	?	?
COC(=O)[C@@]1(Cc2ccc(OC)cc2)[C@H]2c3cc(C(=O)N(C)C)n(Cc4cc(F)c(F)c(F)c4)c3C[C@H]2CN1C(=O)c1ccccc1	-5%	-5%	-1%	.	4µM*	?
SMILES	Caspase-7 inhib	Caspase-1 inhib	ALOX15B inhib	15-hLO inh	HEK293 cAMP cs	TSHR ag
O=C(CSc1nnc(-c2ccc(Cl)s2)o1)N1CCc2ccccc21	1%	2%	-1%	3%	16%	19%
Nc1c(NCCN2CCOCC2)c2ccccc2oc1=O	0%	3%	43%	1.6µM*	-6%	-4%[11.4 µM]
CCNc1ncc2nc(CCc3ccccc3)c(=O)n(Cc3cccc(OC)c3)c2n1	-18%	-13%	-5%	-23%	21%	28%
COc1ccc(O)c(-c2cc(C(F)(F)C(F)F)nc(-c3ccccc3)n2)c1	.	.	-4%	.	.	.
COCCn1nnnc1C(c1ccc(Cl)cc1)N1CCSCC1 (stereo not drawn)	-3%	2%	-8%	5%	16µM*	?
Cc1cc(C(=O)CSc2nnc(N)s2)c(C)n1CCc1ccc(F)cc1	-2%	-2%	-2%	-3%	?	?
COc1cccc(-c2nccc(NCc3ccccc3OC)n2)c1	-4%	-3%	-3%	25µM*	29%	24%
CCNc1ncc2nc(-c3ccc(Cl)cc3)c(=O)n(C3CC3)c2n1	?	.	-2%	-18%	6%	-4%
O=C(O)CCCC(=O)OCCCCc1cccs1	-1%	-4%	-3%	4%	5%	2%
CCn1c(SCC(=O)N2CCN(c3ccccc3)CC2)nc2c(c1=O)SC(C)C2 (stereo not drawn)	-2%	1%	.	-30%	25µM*	?
CSc1ccccc1-c1nnc(-c2ccc(C)cc2)o1	.	.	19%	.	.	.
O=C(O)[C@@H]1Cc2c([nH]c3ccccc23)[C@@H](CCCCO)N1	0%[11.5 µM]	-3%[11.5 µM]	-8%[11.4 µM]	-5%[11.4 µM]	-1%[11.4 µM]	-2%[11.4 µM]
CC(=O)O[C@H]1C2=CO[C@H](C)[C@H]3[C@H]4C5=C([C@H](O)[C@H]6O[C@@H]6C5=O)[C@H](O[C@H]4C)[C@@]23C(=O)[C@H]2O[C@@H]21	0%[11.5 µM]	-2%[11.5 µM]	.	3%[11.4 µM]	-2%[11.4 µM]	-3%[11.4 µM]
Cc1noc(C)c1-c1nccc(NCc2cccnc2)n1	1%	0%	15%	-8%	14%	-1%
CCn1c(SCCOc2ccc(Cl)cc2)nnc1-c1cccs1	-2%	-3%	-5%	-9%	32µM*	?
O=S(=O)(NC1CCCCC1)c1cccc(-c2nnc(-c3ccccc3)o2)c1	-6%	-3%	-11%	-21%	20µM*	?
CC(C)=CCC/C(C)=C/CC/C(C)=C/CO	-2%	0%	4%	?	.	.
CCCn1c(SCC(=O)Nc2ccccc2C(=O)OC)nc2c1c(=O)n(C)c(=O)n2C	0%	1%	-2%	6%	?	?
CO/N=C1/c2cc(OC)ccc2O[C@@H](c2cccc(OC)c2)[C@H]1O	0%[11.5 µM]	-1%[11.5 µM]	.	2%[11.4 µM]	-3%[11.4 µM]	-3%[11.4 µM]
NC(N)=N[C@H](CCC(=O)O)C(=O)O	0%	-1%	3%	7%	5%	-33%
COC(=O)[C@@]1(Cc2ccccc2)[C@H]2c3cc(C(=O)N(C)C)n(Cc4ccccc4)c3C[C@H]2CN1C(=O)c1ccccc1	-8%	-6%	4%	.	2.5µM*	?
O=C(Nc1ccc2c(c1)CCC2)c1cc2ccccc2o1	.	.	-2%	.	.	.
